Results published in PubChem BioAssay (NCATS).
A number with no mark means an inactive call. Results filed as inconclusive are left out. Where a call stands in place of a potency, no number is given. Calls of active or inactive are those of the source. The call rests on the fitted dose curve; in most records, active means well fitted curve in the direction sought with a large enough effect; inconclusive means small, poorly fitted or top-dose-only effect, or another doubt; inactive means no such curve, though single readings can be large; an effect the other way counts as inactive or inconclusive.

How the values were obtained:
[1] = target: Glutathione peroxidase 1 (Homo sapiens) (UniProt P07203); test: Primary qHTS Assay for Inhibitors of Recombinant Selenoprotein Glutathione Peroxidase 1 (GPX1) (AID 1845191); further: nearly all actives have a fitted effect of over 65% in size
Glutathione peroxidase 1 (Homo sapiens), sequence (P07203 whole entry, looked up): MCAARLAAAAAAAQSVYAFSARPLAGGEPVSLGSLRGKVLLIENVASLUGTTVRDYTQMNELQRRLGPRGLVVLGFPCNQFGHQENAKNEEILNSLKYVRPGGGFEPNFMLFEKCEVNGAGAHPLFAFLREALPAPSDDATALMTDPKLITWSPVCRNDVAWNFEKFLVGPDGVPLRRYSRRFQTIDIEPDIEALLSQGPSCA
Outline: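 GR-coupled assay: compounds preincubated 30 min at room temperature with GPX1, then reaction started with CHP; final 10 nM GPX1, 1 mM GSH, 0.5 mM CHP, 0.5 mM NADPH, 100 nM GR, 0.01% BSA, pH 7.5 Tris buffer. NADPH fluorescence (340/450 nm) read at 0 and 15 min.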

[2] = target: Phospholipid hydroperoxide glutathione peroxidase GPX4 (Homo sapiens) (UniProt P36969); test: Primary qHTS Assay for Inhibitors of Recombinant Selenoprotein Glutathione Peroxidase 4 (GPX4) (AID 1845192); further: nearly all actives have a fitted effect of over 65% in size; on activity change, negative = inhibition: series mostly up to about 50 µM
Phospholipid hydroperoxide glutathione peroxidase GPX4 (Homo sapiens), sequence (P36969 whole entry, looked up): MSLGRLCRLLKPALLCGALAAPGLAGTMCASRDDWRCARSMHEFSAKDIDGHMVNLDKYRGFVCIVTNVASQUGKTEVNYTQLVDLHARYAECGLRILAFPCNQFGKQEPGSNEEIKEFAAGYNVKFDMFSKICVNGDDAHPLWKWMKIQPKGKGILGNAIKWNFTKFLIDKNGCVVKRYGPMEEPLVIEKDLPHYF
Outline: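 GR-coupled assay: recombinant GPX4 preincubated 30 min with compound at room temperature; final 200 nM GPX4, 1 mM GSH, 0.5 mM cumene hydroperoxide, 0.5 mM NADPH, 100 nM GR, 0.01% BSA, pH 7.5 Tris. NADPH fluorescence (340/450 nm) read at 0 and 15 min.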

[3] = target: Luciferin 4-monooxygenase (Photinus pyralis) (UniProt P08659); test: Primary firefly luciferase (FLuc) qHTS assay for identification of artifact compounds. (AID 1845220); further: nearly all actives have a fitted effect of over 60% in size; on activity change, negative = inhibition: series mostly up to about 54 µM
Outline: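 Enzymatic FLuc inhibition assay: compounds pre-exposed to luciferin/ATP (10 uM each) for 15 min, then purified P. pyralis enzyme at 10 nM added. Read-out: luminescence at 5 min.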

[4] = Primary fluorescence-based thiol-reactive (MSTI) qHTS assay for identification of artifact compounds. (AID 1845221); further: nearly all actives have a fitted effect of over 65% in size; further: potency means the concentration at half of the fitted maximal effect;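 on activity change, negative = thiol reactive: series mostly up to about 54 µM; thiol-reactive compounds lower the probe fluorescence signal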
Outline: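 Probe: MSTI 4 uM, PBS pH 7.4, 2% DMSO. Incubation 1 h, RT, light-protected. Readout fluorescence 525/598 nm.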

[5] = tested on: Nanoluciferase (engineered Oplophorus gracilirostris luciferase); test: Primary Nanoluciferase (NLuc) qHTS assay for identification of artifact compounds. (AID 1845222);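 further: NLuc secreted into diluted conditioned medium of S16 cells; series mostly up to about 54 µM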
Outline: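 S16 cell supernatant NLuc, 1:55; cpds qHTS; 15 min RT dark; Nano-Glo substrate 1:100, 5 min; luminescence; Hill fit of % inhibition.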

[6] = Primary redox qHTS assay for identification of artifact compounds. (AID 1845223)
Outline: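 Amplex Red (25 uM) and HRP (250 mU/mL) in HBSS, with compounds for 15 min, then 250 uM DTT for 30 min, room temperature, dark. Fluorescence 525/598 nm read; normalized to DMSO and 10 uM DA3003; Hill fit.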

## CC(=O)O[C@@H]1c2c3c(cc(O)c2C(=O)O[C@@H]1C)O[C@@]1(C)[C@@H](O)C[C@H]2C(C)(C)C(=O)C=C[C@]2(C)[C@@H]1C3
[1]
  Potency: inactive
[2]
  Potency: inactive
[3]
  Potency: inactive
[4]
  Potency: inactive
[5]
  Potency: inactive
[6]
  Potency: inactive

## CC(=O)/C=C/[C@H]1[C@](C)(O)[C@@H](O)[C@H](OC(C)=O)C2C(C)(C)CCC[C@@]21C (stereo partly drawn)
[1]
  Potency: inactive
[2]
  Potency: inactive
[3]
  Potency: inactive
[4]
  Potency: inactive
[5]
  Potency: inactive
[6]
  Potency: inactive

## N=c1nc2n(cc1F)C1OC(CO)C(O)C1O2 (stereo not drawn)
[1]
  Potency: inactive
[2]
  Potency: inactive
[3]
  Potency: inactive
[4]
  Potency: inactive
[5]
  Potency: inactive
[6]
  Potency: inactive

## N#Cc1ccc2[nH]cc(CCCCN3CCN(c4ccc5oc(C(N)=O)cc5c4)CC3)c2c1
[1]
  Potency: inactive
[2]
  Potency: inactive
[3]
  Potency: inactive
[4]
  Potency: inactive
[5]
  Potency: inactive
[6]
  Potency: inactive

## C=C1CCC2C(C)(COC(C)=O)CCCC2(C)C1CCC(C)CC(=O)O (stereo not drawn)
[1]
  Potency: inactive
[2]
  Potency: inactive
[3]
  Potency: inactive
[4]
  Potency: inactive
[5]
  Potency: inactive
[6]
  Potency: inactive

## C=C(C)[C@@H]1CC[C@]2(C)CC[C@]3(C)[C@H](CC[C@@H]4[C@@]5(C)CC[C@@H](O)C(C)(C)[C@@H]5CC[C@]43C)[C@@H]12
[1]
  Potency: inactive
[2]
  Potency: inactive
[3]
  Potency: inactive
[4]
  Potency: inactive
[5]
  Potency: inactive
[6]
  Potency: inactive

## CC1(C)CC[C@]23CO[C@@]4(CCC5[C@@]6(C)CC[C@H](O[C@@H]7OC[C@H](O[C@@H]8O[C@H](CO)[C@@H](O)[C@H](O)[C@H]8O)[C@H](O)[C@H]7O[C@@H]7O[C@H](CO)[C@@H](O[C@@H]8O[C@H](CO)[C@@H](O)[C@H](O)[C@H]8O)[C@H](O)[C@H]7O)[C@@](C)(CO)C6CC[C@@]5(C)[C@]4(C)C[C@H]2OC2OCC(O)C(O)C2O)C3C1 (stereo partly drawn)
[1]
  activity, negative = inhibition: -19.2% [at 9.52 µM]
[2]
  activity change, negative = inhibition: -5.8% [at 9.73 µM]
[3]
  activity change, negative = inhibition: -1.22% [at 11.6 µM]
[4]
  activity change, negative = thiol reactive: 227% [at 11.5 µM]
[5]
  activity, negative = inhibition: 0% [at 11.6 µM]
[6]
  redox activity (% of DA3003): 2.43% [at 11.5 µM]

## CCCOC(c1cc2nccc(C(=O)O)c2[nH]1)c1ccccc1Cl (stereo not drawn)
[1]
  Potency: inactive
[2]
  Potency: inactive
[3]
  Potency: inactive
[4]
  Potency: inactive
[5]
  Potency: inactive
[6]
  Potency: inactive

## CC(C)(C#N)c1ccc(N2C(=O)OCc3cnc4ccc(-c5cnc6ccccc6c5)cc4c32)cc1
[1]
  Potency: inactive
[2]
  Potency: inactive
[3]
  Potency: inactive
[4]
  Potency: inactive
[5]
  Potency: inactive
[6]
  Potency: inactive

## O=C1NC(=O)C(c2cn3c4c(cccc24)CCC3)C1c1c[nH]c2ccccc12 (stereo not drawn)
[1]
  Potency: inactive
[2]
  Potency: inactive
[3]
  Potency: inactive
[4]
  Potency: inactive
[5]
  Potency: inactive
[6]
  Potency: inactive

## C[C@@]12C[C@]3(O)O[C@H](O1)[C@]1(COC(=O)c4ccccc4)[C@H]3C[C@@]12O[C@@H]1O[C@H](CO)[C@@H](O)[C@H](O)[C@H]1O
[1]
  Potency: inactive
[2]
  Potency: inactive
[3]
  Potency: inactive
[4]
  Potency: inactive
[5]
  Potency: inactive
[6]
  Potency: inactive

## Cc1cccc(C)c1OCc1cc(C(=O)N2CCC(c3ccncc3)CC2)no1
[1]
  Potency: inactive
[2]
  Potency: inactive
[3]
  Potency: inactive
[4]
  Potency: inactive
[5]
  Potency: inactive
[6]
  Potency: inactive

## CC(=O)OC1CC2C3(C)CCC(OC(=O)CC(=O)O)C(C)(C)C3CCC2(C)C2(C)CCC(C3(C)CCC(=O)O3)C12 (stereo not drawn)
[1]
  Potency: inactive
[2]
  Potency: inactive
[3]
  Potency: inactive
[4]
  Potency: inactive
[5]
  Potency: inactive
[6]
  Potency: inactive

## CC(=O)O[C@H]1CC[C@H](C)[C@@]2(C)[C@H](OC(C)=O)c3c(C)coc3C(=O)[C@H]12
[1]
  Potency: inactive
[2]
  Potency: inactive
[3]
  Potency: inactive
[4]
  Potency: inactive
[5]
  Potency: inactive
[6]
  Potency: inactive

## CC12CCC(OC3OC(CO)C(O)C(OC4OC(CO)C(O)C(O)C4O)C3O)CC1CCC1C2CCC2(C)/C(=C3/COC(=O)C3)CCC12O (stereo not drawn)
[1]
  Potency: inactive
[2]
  Potency: inactive
[3]
  Potency: inactive
[4]
  Potency: inactive
[5]
  Potency: inactive
[6]
  Potency: inactive

## CC1(C)CC[C@]2(C(=O)O[C@@H]3O[C@H](CO)[C@@H](O)[C@H](O)[C@H]3O)CC[C@]3(C)C(=CCC4[C@@]5(C)C[C@@H](O)[C@H](O)[C@](C)(C=O)C5CC[C@]43C)[C@@H]2[C@@H]1O (stereo partly drawn)
[1]
  Potency: inactive
[2]
  Potency: inactive
[3]
  Potency: inactive
[4]
  Potency: 3.98 µM (active)
[5]
  Potency: inactive
[6]
  Potency: inactive

## CN1CCC(Nc2nc(Nc3ccc(Oc4ccccc4)cc3)c3c(=O)[nH]cc(Br)c3n2)CC1
[1]
  Potency: inactive
[2]
  Potency: inactive
[3]
  Potency: inactive
[4]
  Potency: inactive
[5]
  Potency: inactive
[6]
  Potency: inactive

## COC(=O)CC(O)CC(O)/C=C/c1c(C)ccc2c1C(O)CC(C)C2 (stereo not drawn)
[1]
  Potency: inactive
[2]
  Potency: inactive
[3]
  Potency: inactive
[4]
  Potency: inactive
[5]
  Potency: inactive
[6]
  Potency: inactive

## COc1cc2ncnc(N3CCC(Oc4cnc5ccccc5n4)C3)c2cc1OC (stereo not drawn)
[1]
  Potency: inactive
[2]
  Potency: inactive
[3]
  Potency: inactive
[4]
  Potency: inactive
[5]
  Potency: inactive
[6]
  Potency: inactive

## Cc1ccccc1CN1C2=NCCN2C(=O)C2=C1CCN(Cc1ccccc1)C2
[1]
  Potency: inactive
[2]
  Potency: inactive
[3]
  Potency: inactive
[4]
  Potency: inactive
[5]
  Potency: inactive
[6]
  Potency: inactive

## CCOc1cc(C(=O)N2CCC(N3CCN(C)CC3)CC2)ccc1Nc1ncc2c(n1)N(C1CCCC1)c1ccccc1C(=O)N2C
[1]
  Potency: inactive
[2]
  Potency: inactive
[3]
  Potency: inactive
[4]
  Potency: inactive
[5]
  Potency: inactive
[6]
  Potency: inactive

## CC[C@H]1OC(=O)[C@](C)(F)C(=O)[C@H](C)[C@@H](O[C@@H]2O[C@H](C)C[C@H](N(C)C)[C@H]2O)[C@](C)(OC)C[C@@H](C)C(=O)[C@@H](C)[C@H]2N(CCCCn3cc(-c4cccc(N)c4)nn3)C(=O)O[C@]12C
[1]
  Potency: inactive
[2]
  Potency: inactive
[3]
  Potency: inactive
[4]
  Potency: inactive
[5]
  Potency: inactive
[6]
  Potency: inactive

## CC(C)(C)CCN1C[C@@H]2C(CNC(=O)c3cc(Cl)cc(Cl)c3)[C@@H]2C1 (stereo partly drawn)
[1]
  Potency: inactive
[2]
  Potency: inactive
[3]
  Potency: inactive
[4]
  Potency: inactive
[5]
  Potency: inactive
[6]
  Potency: inactive
